Experimental data published in PubChem BioAssay (NCATS).
Results filed as inconclusive are left out. Values without a mark were called inactive. Calls of active or inactive are those of the source. Calls come from the whole dose curve; as a rule, active = well fitted inhibition curve with a large enough effect; inconclusive = small, poorly fitted or top-dose-only effect; inactive = flat fitted curve, though single readings scatter.

What follows are compounds tested on Dd2 (assay: qHTS profiling for inhibitors of Plasmodium falciparum proliferation (AID 504749; note: nearly all actives have a fitted effect of over 60% in size;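 for activity, negative = inhibition: 0% = DMSO vehicle and full inhibition = artemisinin control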)). Settings: P. falciparum in erythrocytes, SYBR Green DNA, 72 h; series mostly up to 28.7 µM; activity, negative = inhibition: at the top concentration.
Procedure, shortened: (§1)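 P. falciparum-infected erythrocytes (0.3% parasitemia, 2.5% hematocrit final) were exposed to compounds for 72 h at 37 C in 5% CO2, then lysed with SYBR Green buffer overnight at room temperature; parasite DNA fluorescence was normalized to artemisinin and DMSO controls.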
Potency is the fitted concentration of half-maximal effect.

First: O=[N+]([O-])O[C@H]1CO[C@H]2[C@@H]1OC[C@H]2O
Second: CCCCCCCCCCCC(=O)OCC(O)C1OCC(O)C1O (centres undefined)
The “activity, negative = inhibition” value of the first is higher: 5.07% for the first, -11.1% for the second.

Compared with `COc1cccc(OC)c1C(=O)NC1C(=O)N2C1SC(C)(C)C2C(=O)O` (centres undefined), `CC(=O)OCC(=O)[C@@]1(O)CCC2C3C[C@H](C)C4=CC(=O)C=CC4(C)C3C(O)CC21C` (some centres undefined) is lower in “activity, negative = inhibition” value: 13% for the first, 1.2% for the second.

Going from `NC[C@@H]1O[C@H](OC2[C@@H](CO)O[C@@H](OC3[C@H](O)[C@H](N)C[C@H](N)[C@H]3OC3O[C@H](CO)[C@@H](O)[C@H](O)[C@@H]3N)[C@H]2O)C(N)[C@H](O)[C@@H]1O` (some centres undefined) to `CC1OC(OC2CCC3(C)C(CCC4C3CC(O)C3(C)C(C5=CC(=O)OC5)CCC43O)C2)CC(O)C1OC1CC(O)C(OC2CC(O)C(OC3OC(CO)C(O)C(O)C3O)C(C)O2)C(C)O1` (centres undefined), the “activity, negative = inhibition” value falls from 2.5% to -1.64%.

First: Cc1ccc(S(=O)(=O)NC(=O)NC(C)Cc2ccccc2)cc1 (centres undefined)
Second: O=C1C(I)=CC(=C(c2cc(I)c(O)c(I)c2)c2ccccc2C(=O)O)C=C1I
The “activity, negative = inhibition” value of the first is higher: -3.15% for the first, -18.1% for the second.

Going from `OCCOC[C@H]1O[C@H](OCCO)[C@H](OCCO)[C@@H](OCCO)[C@@H]1OCCO` (tested in a mixture with another compound) to `CC1OC(OCC2OC(Oc3c(-c4ccc(OCCO)c(OCCO)c4)oc4cc(OCCO)cc(O)c4c3=O)C(O)C(O)C2O)[C@@H](O)C(O)C1O` (some centres undefined), the “activity, negative = inhibition” value rises from -3.67% to -0.621%.

Going from `C[S+](C)CC[C@H](N)C(=O)O` to `NC(=O)NC(CCC(=O)O)C(=O)O` (centres undefined), the “activity, negative = inhibition” value falls from 9.86% to 4.02%.

First: CC[C@@H]1/C=C(\C)C[C@H](C)C[C@H](OC)[C@H]2O[C@@](O)(C(=O)C(=O)N3CCCC[C@H]3C(=O)O[C@H](/C(C)=C/[C@@H]3CC[C@H](Cl)[C@H](OC)C3)[C@H](C)[C@@H](O)CC1=O)[C@H](C)C[C@@H]2OC
Second: C/C1=C2/[N-]C(C(CC(N)=O)[C@@]2(C)CCC(=O)NCC(C)OP(=O)([O-])O[C@H]2[C@@H](O)[C@@H](n3cnc4cc(C)c(C)cc43)O[C@@H]2CO)[C@]2(C)N=C(/C(C)=C3N=C(/C=C4N=C1C(CCC(N)=O)C\4(C)C)[C@@H](CCC(N)=O)[C@]\3(C)CC(N)=O)[C@@H](CCC(N)=O)[C@]2(C)CC(N)=O.CC(=O)O.[Co] (some centres undefined)
The “activity, negative = inhibition” value of the first is higher: -0.0118% for the first, -22.4% for the second.

First: NC(=O)C1CC2(NC(=O)NC2=O)c2cc(F)ccc2O1 (centres undefined)
Second: Cc1ccccc1N1C(=O)c2cc(N)ccc2N/C1=C\F
The “activity, negative = inhibition” value of the first is higher: 0.524% for the first, -19.4% for the second.

Compared with `CN1[C@@H]2CC[C@@H]1CC(OC(=O)[C@H](CO)c1ccccc1)C2` (some centres undefined), `OCC1O[C@H](Oc2ccc(O)cc2)C(O)C(O)C1O` (some centres undefined) is higher in “activity, negative = inhibition” value: -1.25% for the first, 6.74% for the second.

First: CC1(C)OC[C@@H]2O[C@@]3(C(=O)O)OC(C)(C)O[C@@H]3[C@@H]2O1
Second: CC1(C)C2CC[C@]1(C)[C@@H](O)C2
The “activity, negative = inhibition” value of the first is higher: -1.56% for the first, -3.19% for the second.

In the case of `Nc1nc(F)nc2c1ncn2[C@@H]1O[C@H](CO)[C@@H](O)[C@H]1O`, the “activity, negative = inhibition” value is reported as 4.33%.

`CC[C@@]1(O)C[C@H](O[C@H]2C[C@@H](N(C)C)[C@@H](O[C@H]3C[C@@H](O)[C@@H](O[C@H]4CCC(=O)[C@@H](C)O4)[C@@H](C)O3)[C@@H](C)O2)c2c(cc3c(c2O)C(=O)c2c(O)cccc2C3=O)[C@H]1C(=O)OC` was tested, and the Potency was 89.1 nM (active).
For `CCC(C(=O)O)C1OC(C(C)C(O)C(C)C(=O)C(CC)C2OC3(C=CC(O)C4(CCC(C)(C5CCC(O)(CC)C(C)O5)O4)O3)C(C)CC2C)C(C)CC1C` (centres undefined), the Potency was 100 nM (active).
In the case of `COC1CC2CCC(C)[C@](O)(O2)C(=O)C(=O)N2CCCCC2C(=O)OC(C(C)CC2CCC(O)C(OC)C2)CC(=O)C(C)/C=C(/C)C(O)C(OC)C(=O)C(C)CC(C)C=CC=C/C=C\1C` (some centres undefined), the Potency is reported as 1580 nM (active).
`CN[C@H](C)CCC=C(C)C` was tested, and the Potency was 79.4 nM (active).

Each compound was assayed on ECU in the same assay as above. Settings: P. falciparum in erythrocytes, SYBR Green DNA, 72 h; series mostly up to 28.7 µM; activity, negative = inhibition: at the top concentration.
Procedure, shortened: as §1

Going from `CCCCCCCCCCCCCCCC(=O)OC[C@H](O)[C@H]1OC[C@@H](O)[C@@H]1O` to `CCCCCCCCCCCC(=O)OCC(O)C1OCC(O)C1O` (centres undefined), the “activity, negative = inhibition” value rises from -2.29% to 8.79%.

First: C[C@H]1OC(OC2C(O)[C@@H](O)C(OC3C(O)[C@@H](O)C(O)O[C@@H]3CO)O[C@@H]2CO)[C@H](O)C(O)C1N[C@H]1C=C(CO)[C@@H](O)[C@H](O)C1O (some centres undefined)
Second: NC[C@@H]1O[C@H](OC2[C@@H](CO)O[C@@H](OC3[C@H](O)[C@H](N)C[C@H](N)[C@H]3OC3O[C@H](CO)[C@@H](O)[C@H](O)[C@@H]3N)[C@H]2O)C(N)[C@H](O)[C@@H]1O (some centres undefined)
The “activity, negative = inhibition” value of the first is higher: 7.45% for the first, 5.04% for the second.

First: CCN(CC)CC(=O)Nc1c(C)cc(C)cc1C
Second: CN(C)CC/C=C1\c2ccccc2COc2ccc(CC(=O)O)cc21
The “activity, negative = inhibition” value of the first is higher: 3.36% for the first, -0.621% for the second.

First: NC(=O)c1ncn(C2OC(CO)C(O)C2O)c1N (centres undefined)
Second: Nc1nc(F)nc2c1ncn2[C@@H]1O[C@H](CO)[C@@H](O)[C@H]1O
The “activity, negative = inhibition” value of the first is lower: 5.43% for the first, 6.11% for the second.

First: CC1(Cn2ccnn2)[C@H](C(=O)O)N2C(=O)C[C@H]2S1(=O)=O (some centres undefined)
Second: COc1cccc(OC)c1C(=O)NC1C(=O)N2C1SC(C)(C)C2C(=O)O (centres undefined)
The “activity, negative = inhibition” value of the first is lower: 0.37% for the first, 3.8% for the second.

Going from `CCCC(=O)O[C@]1(C(=O)COC(C)=O)CC[C@H]2C3C[C@H](F)C4=CC(=O)C=CC4(C)[C@@]3(F)[C@@H](O)CC21C` (some centres undefined) to `CC(=O)OCC(=O)[C@@]1(O)CCC2C3C[C@H](C)C4=CC(=O)C=CC4(C)C3C(O)CC21C` (some centres undefined), the “activity, negative = inhibition” value rises from -17.2% to 6.52%.

Going from `OCCN1CC(O)C(O)C(O)C1CO` (centres undefined) to `OCCOC[C@H]1O[C@H](OCCO)[C@H](OCCO)[C@@H](OCCO)[C@@H]1OCCO` (tested in a mixture with another compound), the “activity, negative = inhibition” value rises from 3.54% to 10.7%.

Compared with `CC(CCC(=O)O)C1CCC2C3C(=O)C[C@@H]4CC(=O)CC[C@@]4(C)C3CC(=O)[C@]12C` (some centres undefined), `CC[C@@H]1/C=C(\C)C[C@H](C)C[C@H](OC)[C@H]2O[C@@](O)(C(=O)C(=O)N3CCCC[C@H]3C(=O)O[C@H](/C(C)=C/[C@@H]3CC[C@H](Cl)[C@H](OC)C3)[C@H](C)[C@@H](O)CC1=O)[C@H](C)C[C@@H]2OC` is higher in “activity, negative = inhibition” value: -1.91% for the first, 12% for the second.

Compared with `O=C(OC[C@@H]1O[C@@](O)(COC(=O)c2cccnc2)[C@H](OC(=O)c2cccnc2)[C@H]1OC(=O)c1cccnc1)c1cccnc1`, `Cc1ccc(S(=O)(=O)NC(=O)NC(C)Cc2ccccc2)cc1` (centres undefined) is lower in “activity, negative = inhibition” value: 13.2% for the first, 11.5% for the second.

Compared with `O=[N+]([O-])O[C@H]1CO[C@H]2[C@@H]1OC[C@H]2O`, `CC1(C)OC[C@@H]2O[C@@]3(C(=O)O)OC(C)(C)O[C@@H]3[C@@H]2O1` is higher in “activity, negative = inhibition” value: 5.31% for the first, 6.3% for the second.

First: C[S+](C)CC[C@H](N)C(=O)O
Second: NC(=O)NC(CCC(=O)O)C(=O)O (centres undefined)
The “activity, negative = inhibition” value of the first is higher: 9.69% for the first, 4.42% for the second.

Compared with `NC(=O)C1CC2(NC(=O)NC2=O)c2cc(F)ccc2O1` (centres undefined), `Cc1ccccc1N1C(=O)c2cc(N)ccc2N/C1=C\F` is lower in “activity, negative = inhibition” value: 19.6% for the first, -7.32% for the second.

First: CN1[C@@H]2CC[C@@H]1CC(OC(=O)[C@H](CO)c1ccccc1)C2 (some centres undefined)
Second: O=C1C(I)=CC(=C(c2cc(I)c(O)c(I)c2)c2ccccc2C(=O)O)C=C1I
The “activity, negative = inhibition” value of the first is lower: -3.34% for the first, 3.61% for the second.

First: C/C1=C2/[N-]C(C(CC(N)=O)[C@@]2(C)CCC(=O)NCC(C)OP(=O)([O-])O[C@H]2[C@@H](O)[C@@H](n3cnc4cc(C)c(C)cc43)O[C@@H]2CO)[C@]2(C)N=C(/C(C)=C3N=C(/C=C4N=C1C(CCC(N)=O)C\4(C)C)[C@@H](CCC(N)=O)[C@]\3(C)CC(N)=O)[C@@H](CCC(N)=O)[C@]2(C)CC(N)=O.CC(=O)O.[Co] (some centres undefined)
Second: CC1OC(OCC2OC(Oc3c(-c4ccc(OCCO)c(OCCO)c4)oc4cc(OCCO)cc(O)c4c3=O)C(O)C(O)C2O)[C@@H](O)C(O)C1O (some centres undefined)
The “activity, negative = inhibition” value of the first is lower: -15.6% for the first, 9.42% for the second.

First: CC1(C)C2CC[C@]1(C)[C@@H](O)C2
Second: CC1OC(OC2CCC3(C)C(CCC4C3CC(O)C3(C)C(C5=CC(=O)OC5)CCC43O)C2)CC(O)C1OC1CC(O)C(OC2CC(O)C(OC3OC(CO)C(O)C(O)C3O)C(C)O2)C(C)O1 (centres undefined)
The “activity, negative = inhibition” value of the first is higher: 18.5% for the first, 2.95% for the second.

In the case of `CCCCC(=O)OCC(=O)[C@]1(O)Cc2c(O)c3c(c(O)c2[C@H](OC2CC(NC(=O)C(F)(F)F)C(O)C(C)O2)C1)C(=O)c1c(OC)cccc1C3=O` (some centres undefined), the Potency is reported as 2510 nM (active).
For `C[C@H]1[C@@H](OC(=O)CCC(=O)O)OC2OC3(C)CC[C@H]4[C@H](C)CC[C@@H]1[C@@]24OO3` (some centres undefined), the Potency was 2.8 nM (active).
In the case of `COc1cc2c(cc1O)CCN[C@@]21CS[C@H]2c3c(OC(C)=O)c(C)c4c(c3C(COC1=O)N1C2C2c3c(cc(C)c(OC)c3O)CC([C@@H]1O)N2C)OCO4` (some centres undefined), the Potency is reported as 0.8 nM (active).
`C[n+]1c2cc(N)ccc2cc2ccc(N)cc21` was tested, and the Potency was 1260 nM (active).
For `CC[C@@]1(O)C[C@H](O[C@H]2C[C@@H](N(C)C)[C@@H](O[C@H]3C[C@@H](O)[C@@H](O[C@H]4CCC(=O)[C@@H](C)O4)[C@@H](C)O3)[C@@H](C)O2)c2c(cc3c(c2O)C(=O)c2c(O)cccc2C3=O)[C@H]1C(=O)OC`, the Potency was 355 nM (active).
For `CCC(C(=O)O)C1OC(C(C)C(O)C(C)C(=O)C(CC)C2OC3(C=CC(O)C4(CCC(C)(C5CCC(O)(CC)C(C)O5)O4)O3)C(C)CC2C)C(C)CC1C` (centres undefined), the Potency was 178 nM (active).
In the case of `COC1CC2CCC(C)[C@](O)(O2)C(=O)C(=O)N2CCCCC2C(=O)OC(C(C)CC2CCC(O)C(OC)C2)CC(=O)C(C)/C=C(/C)C(O)C(OC)C(=O)C(C)CC(C)C=CC=C/C=C\1C` (some centres undefined), the Potency is reported as 2000 nM (active).
For `CN[C@H](C)CCC=C(C)C`, the Potency was 224 nM (active).

In the case of `CC(=O)N[C@H]1[C@H](O[C@@H]2c3ccc(c(Cl)c3)Oc3cc4cc(c3O[C@@H]3O[C@H](CO)[C@@H](O)[C@H](O)C3C)Oc3ccc(cc3Cl)C[C@H]3NC(=O)[C@@H](N)c5ccc(O)c(c5)Oc5cc(O)cc(c5)[C@H](NC3=O)C(=O)N[C@H]4C(=O)N[C@H]3C(=O)N[C@@H]2C(=O)N[C@@H](C(=O)O)c2cc(O)cc(O[C@H]4O[C@H](CO)[C@@H](O)C(O)[C@@H]4O)c2-c2cc3ccc2O)O[C@H](CO)[C@@H](O)[C@@H]1O` (some centres undefined), the “activity, negative = inhibition” value is reported as 7.72% [at 12.8 µM].
